Experimental findings from PubChem BioAssay (NCI) are described below.

About 83,000 compounds went through this panel and 20% of them were active in at least one assay; those are over-represented in the sample as a whole.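 Step 1: grow cells in 96-well plates. Step 2: add test compound at a single concentration. Step 3: incubate 48 h. Step 4: record percent growth.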 Unmarked numbers belong to inactive results. Calls of active or inactive are those of the source. How the source made its calls: active means growth percent below 10; inactive means the rest.

Some test systems named below: HCT-15 colon; HT29 colon; SNB-75 CNS; SNB-19 CNS; U251 CNS; PC-3 prostate; SK-MEL-5 melanoma; UACC-62 melanoma; LOX IMVI melanoma; SK-MEL-28 melanoma; SK-MEL-2 melanoma; EKVX NSCLC; SN12C renal; UO-31 renal; TK-10 renal; ACHN renal; CAKI-1 renal; A498 renal; CCRF-CEM leukemia; MOLT-4 leukemia.
Assay in all cases: NCI-60 one-dose screen, 48 h (100 = growth as untreated, 0 = no growth, -100 = all killed)
Common to all, as to details: 10 µM

As for `CCCSc1nc(NC2CC2)c(C#N)c(-c2ccc(OC)cc2)n1`, the growth is 95.4% in the experiment with HCT-15 colon; 90.1% in the experiment with HT29 colon; 103% in the experiment with SNB-75 CNS; 70.3% in the experiment with SNB-19 CNS; 87.4% in the experiment with U251 CNS; 95.3% in the experiment with PC-3 prostate. Further, the growth is 98.2% in the experiment with SK-MEL-5 melanoma; 83.7% with UACC-62 melanoma; 93.9% in the experiment on LOX IMVI melanoma; 118% in the experiment with SK-MEL-28 melanoma; 118% in the experiment on SK-MEL-2 melanoma; 101% in the experiment on EKVX NSCLC. Also, the growth with SN12C renal is 91.9%; in the experiment on UO-31 renal it was 93.6%; with TK-10 renal it was 106%; with ACHN renal it was 85.2%; in the experiment with CAKI-1 renal, 86.9%; with A498 renal, 100%. Besides, the growth was 97.1% with CCRF-CEM leukemia and 100% in the experiment with MOLT-4 leukemia.
As for `CCOC(=O)c1c(CSc2ccccc2)n(C)c2cc(CN(C)C)c(O)c(CN(C)C)c12`, the growth was 20.5% in the experiment with HCT-15 colon; 19.8% in the experiment on HT29 colon; 89.4% with SNB-75 CNS; 60.2% in the experiment with SNB-19 CNS; 30% in the experiment on U251 CNS; 25.1% with PC-3 prostate. For the same compound, the growth in the experiment with SK-MEL-5 melanoma was 36.4%; with UACC-62 melanoma, 48.2%; with LOX IMVI melanoma, 22.2%; in the experiment on SK-MEL-28 melanoma, 48.6%; with SK-MEL-2 melanoma, 77.5%; in the experiment on EKVX NSCLC it was 36.9%. Besides, the growth is 27.2% with SN12C renal; 28% with UO-31 renal; 75.9% in the experiment on TK-10 renal; 59% with ACHN renal; 57.8% in the experiment with CAKI-1 renal; 118% in the experiment with A498 renal. The growth in the experiment with CCRF-CEM leukemia is 42.7%; in the experiment on MOLT-4 leukemia, 49%.
Turning to `COc1ccc(/C=C/C(=O)c2ccc(NC(=O)CN3C(=O)NC(C)(c4ccccc4)C3=O)cc2)cc1` (stereo not given), the growth was 75.7% in the experiment with HCT-15 colon; 67.6% with HT29 colon; 96.8% in the experiment on SNB-75 CNS; 91.8% with SNB-19 CNS; 67.7% in the experiment with U251 CNS; 61.4% in the experiment with PC-3 prostate. Also, the growth with SK-MEL-5 melanoma is 60.1%; in the experiment with UACC-62 melanoma, 50%; with LOX IMVI melanoma it was 56.5%; in the experiment with SK-MEL-28 melanoma it was 93.8%; in the experiment with SK-MEL-2 melanoma it was 93.4%; in the experiment with EKVX NSCLC, 91%. For the same compound, the growth in the experiment with SN12C renal was 95.3%; in the experiment with UO-31 renal it was 56.8%; in the experiment on TK-10 renal it was 109%; with ACHN renal, 84.5%; in the experiment on CAKI-1 renal, 79%; in the experiment on A498 renal, 119%. For the same compound, the growth in the experiment with CCRF-CEM leukemia is 78.3%; in the experiment on MOLT-4 leukemia, 49.7%.
As for `O=C(Cn1nc(-c2ccccc2)ccc1=O)NN1C(=O)c2ccccc2C1=O`, the growth in the experiment on HCT-15 colon is 99.2%; in the experiment with HT29 colon, 120%; with SNB-75 CNS, 107%; in the experiment with SNB-19 CNS it was 89.8%; in the experiment on U251 CNS it was 102%; in the experiment with PC-3 prostate it was 97.8%. The growth in the experiment with SK-MEL-5 melanoma was 100%; in the experiment on UACC-62 melanoma, 106%; in the experiment with LOX IMVI melanoma it was 92.7%; with SK-MEL-28 melanoma, 108%; in the experiment on SK-MEL-2 melanoma it was 104%; in the experiment with EKVX NSCLC, 101%. For the same compound, the growth is 123% in the experiment with SN12C renal; 85.8% in the experiment on UO-31 renal; 105% in the experiment with TK-10 renal; 99% in the experiment with ACHN renal; 95.3% with CAKI-1 renal; 103% in the experiment with A498 renal. For the same compound, the growth with CCRF-CEM leukemia was 102%; with MOLT-4 leukemia, 108%.
Consider `COc1ccc([C@H]2C(C(=O)c3ccc(Cl)cc3)C3(N[C@@H]2c2ccccc2)C(=O)Nc2ccc(Cl)cc23)cc1` (stereo not given in full), for which the growth was -23% (active) with HCT-15 colon; -50.8% (active) in the experiment on HT29 colon; 35.8% with SNB-75 CNS; 16% in the experiment with SNB-19 CNS; -33.9% (active) in the experiment with U251 CNS; 18.1% with PC-3 prostate. The growth was 4.07% (active) in the experiment on SK-MEL-5 melanoma; -63.1% (active) in the experiment with UACC-62 melanoma; -100% (active) with LOX IMVI melanoma; 4.54% (active) in the experiment with SK-MEL-28 melanoma; -65.5% (active) with SK-MEL-2 melanoma; 4.5% (active) with EKVX NSCLC. Also, the growth with SN12C renal was -86.5% (active); in the experiment on UO-31 renal, -1.98% (active); in the experiment on TK-10 renal, 9.59% (active); with ACHN renal, 1.5% (active); in the experiment on CAKI-1 renal it was 4.6% (active); with A498 renal, 10.4%. Further, the growth with CCRF-CEM leukemia is 21.9%; with MOLT-4 leukemia it was 12.1%.
Take `O=C(c1ccc(Cl)cc1)C1[C@H](c2ccccc2Br)[C@@H](c2ccccc2)NC12C(=O)Nc1ccccc12` (stereo not given in full): the growth is 12% in the experiment with HCT-15 colon; -16% (active) in the experiment on HT29 colon; 33.1% in the experiment on SNB-75 CNS; 31.6% in the experiment with SNB-19 CNS; 21.5% with U251 CNS; 17.3% in the experiment on PC-3 prostate. In addition, the growth in the experiment with SK-MEL-5 melanoma was -15.9% (active); in the experiment with UACC-62 melanoma it was 7.38% (active); in the experiment with LOX IMVI melanoma, -69.1% (active); in the experiment on SK-MEL-28 melanoma, 44.8%; in the experiment on SK-MEL-2 melanoma, 2.05% (active); in the experiment on EKVX NSCLC, 14%. In addition, the growth with SN12C renal was -54.2% (active); with UO-31 renal, 13.1%; in the experiment with TK-10 renal it was 55.7%; with ACHN renal, 11.1%; in the experiment with CAKI-1 renal, 14.8%; with A498 renal it was 55.5%. Also, the growth is 7.61% (active) in the experiment with CCRF-CEM leukemia and 2.61% (active) in the experiment on MOLT-4 leukemia.
As to `COc1cc(NC(=O)c2cc(-c3ccc(F)cc3F)ccc2O)cc(OC)c1OC`, the growth in the experiment with HCT-15 colon is 41.1%; with HT29 colon it was 110%; in the experiment with SNB-75 CNS, 40.9%; in the experiment with SNB-19 CNS it was 31.1%; in the experiment on U251 CNS it was 32.6%; with PC-3 prostate, 21.9%. Further, the growth is -15.7% (active) with SK-MEL-5 melanoma; 0.606% (active) in the experiment on UACC-62 melanoma; 55.3% in the experiment on LOX IMVI melanoma; 25% in the experiment on SK-MEL-28 melanoma; -5.57% (active) in the experiment with SK-MEL-2 melanoma; 50% with EKVX NSCLC. Moreover, the growth with SN12C renal was 18.6%; in the experiment on UO-31 renal it was 9.27% (active); in the experiment on TK-10 renal, 33%; with ACHN renal, 55.9%; in the experiment on CAKI-1 renal, 30.6%; in the experiment on A498 renal, -1.46% (active). In addition, the growth was 25.6% with CCRF-CEM leukemia and 10.6% in the experiment with MOLT-4 leukemia.
